Reference: PubChem BioAssay (NCATS)
Inconclusive results are not listed. Entries that show only a call come without a potency. The source made the active and inactive calls. Calls follow the shape of the dose curve; as a rule, active = well fitted inhibition curve with a large enough effect; inconclusive = small, poorly fitted or top-dose-only effect; inactive = flat fitted curve, though single readings scatter.

Each molecule was assayed against Phospholipid hydroperoxide glutathione peroxidase GPX4 (Homo sapiens) (UniProt P36969) (assay: Primary qHTS Assay for Inhibitors of Recombinant Selenoprotein Glutathione Peroxidase 4 (GPX4) (AID 1845192; also: nearly all actives have a fitted effect of over 65% in size)). Settings: recombinant GPX4, GR-coupled NADPH fluorescence, 15 min; series mostly up to 50 µM.
How it was run: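 NADPH consumption followed by fluorescence at 340/450 nm, t=0 and after 15 min at room temperature. Reaction started with cumene hydroperoxide (0.5 mM final) after 30 min compound–GPX4 preincubation; final 200 nM GPX4, 100 nM GR, 1 mM GSH, 0.5 mM NADPH.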

Phospholipid hydroperoxide glutathione peroxidase GPX4 (Homo sapiens), sequence (P36969 whole entry, looked up): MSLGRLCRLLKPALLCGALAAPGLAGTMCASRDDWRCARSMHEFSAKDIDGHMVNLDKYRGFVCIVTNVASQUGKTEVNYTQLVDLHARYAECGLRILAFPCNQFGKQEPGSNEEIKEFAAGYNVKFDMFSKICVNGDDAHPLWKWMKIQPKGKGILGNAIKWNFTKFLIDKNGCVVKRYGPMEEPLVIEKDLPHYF

| Structure (SMILES) | Potency |
| --- | --- |
| CCCCCCCCCCC[C@@H](C[C@@H]1OC(=O)[C@H]1CCCCCC)OC(=O)[C@H](CC(C)C)NC=O | inactive |
| CC(=O)OCC(=O)[C@H]1CC[C@H]2[C@@H]3CCC4=CC(=O)CC[C@]4(C)[C@H]3CC[C@]12C | inactive |
| CC(CNC1CCCCC1)OC(=O)c1ccccc1 (stereo not drawn) | inactive |
| CCC1NC(=O)c2cc(S(N)(=O)=O)c(Cl)cc2N1 (stereo not drawn) | inactive |
| COc1cc(NS(=O)(=O)c2ccc(N)cc2)ncn1 | inactive |
| FC(F)(F)C(F)(F)C(F)(F)C(F)(F)C(F)(F)C(F)(F)C(F)(F)C(F)(F)Br | inactive |
| CCOC(=O)c1c(N)sc2c1CCN(Cc1ccccc1)C2 | inactive |
| CC(O)Cn1cnc2c1c(=O)n(C)c(=O)n2C (stereo not drawn) | inactive |
| CN1CCC[C@@H]1CCO[C@](C)(c1ccccc1)c1ccc(Cl)cc1 | inactive |
| CN(C)CCOC(c1ccc(Cl)cc1)c1ccccn1 (stereo not drawn) | inactive |
| CCCCC(CC)CN1CN(CC(CC)CCCC)CC(C)(N)C1 (stereo not drawn) | inactive |
| CC1=C(C(=O)O)N2C(=O)[C@@H](NC(=O)[C@H](N)c3ccccc3)[C@H]2SC1 | inactive |
| CCCCc1cc2ccccc2c(OCCN(C)C)n1 | inactive |
| CCCc1ncc(C[n+]2ccccc2C)c(N)n1 | inactive |
| Cc1ccc(O)c([C@H](CCN(C(C)C)C(C)C)c2ccccc2)c1 | inactive |
| CN(C)CCOC(=O)C(c1ccccc1)C1(O)CCCC1 (stereo not drawn) | inactive |
| COc1cc(C)nc(-n2nc(C)cc2OC)n1 | inactive |
| CCc1nn(CCCN2CCN(c3cccc(Cl)c3)CC2)c(=O)n1CCOc1ccccc1 | inactive |
| O=C1[C@H](CC[C@H](O)c2ccc(F)cc2)[C@@H](c2ccc(O)cc2)N1c1ccc(F)cc1 | inactive |

| Structure (SMILES) | Potency |
| --- | --- |
| CCOC(=O)[C@H](CCc1ccccc1)N[C@@H](C)C(=O)N1[C@H](C(=O)O)C[C@@H]2CCC[C@@H]21 | inactive |
| CN1CCc2cccc3c2[C@H]1Cc1ccc(O)c(O)c1-3 | inactive |
| C[C@@]12C(=O)OC(=O)[C@]1(C)C1CCC2O1 | inactive |
| CN1CCN(C2=Nc3ccccc3Sc3ccc(Cl)cc32)CC1 | inactive |
| CCOCCn1c(N2CCCN(C)CC2)nc2ccccc21 | inactive |
| O=C1C(=O)c2ccccc2C(O)=C1C1CCC(c2ccc(Cl)cc2)CC1 (stereo not drawn) | inactive |
| COc1cc(O)c(C(=O)c2ccccc2)cc1S(=O)(=O)O | inactive |
| CCN(CC)CCOC(=O)C(Cc1cccc2ccccc12)CC1CCCO1 (stereo not drawn) | inactive |
| CNCCc1ccccn1 | inactive |
| C=CCN1CCc2nc(N)sc2CC1 | inactive |
| Oc1ccc(Cl)cc1Cc1cc(Cl)ccc1O | inactive |
| COc1ccc(CN(CCN(C)C)c2ncccn2)cc1 | inactive |
| NS(=O)(=O)Cc1noc2ccccc12 | inactive |
| C=C[C@H]1CN2CC[C@H]1C[C@@H]2[C@@H](O)c1ccnc2ccc(OC)cc12 | inactive |
| C[N+]12CCC(CC1)C(OC(=O)C(O)(c1ccccc1)c1ccccc1)C2 (stereo not drawn) | inactive |
| CC[N+](C)(CC)CCOC(=O)C(O)(c1ccccc1)C1CCCCC1 (stereo not drawn) | inactive |
| C#C[C@]1(O)CC[C@H]2[C@@H]3CCC4=CC(=O)CC[C@@H]4[C@H]3CC[C@@]21CC | inactive |
| CCOc1cc(OCC)c(C(=O)CCC(=O)O)cc1OCC | inactive |
| NCCNC(=O)c1ccc(Cl)cn1 | inactive |
